Source: paper PMC11062922 (Nature Chemical Biology, 2023)
Read-outs that look alike come from different tables or passages of the source.

Tests used:
GSK3A = tested on: GSK3A; design: species or system human, MV4-11 + K-562 + COLO205 + SK-N-BE2 + OVCAR-8; conditions: read-out: apparent Kd, n = 1
GSK3B = tested on: GSK3B; design: species or system human, MV4-11 + K-562 + COLO205 + SK-N-BE2 + OVCAR-8; conditions: read-out: apparent Kd, n = 1
PAK4 = tested on: PAK4; design: species or system human, MV4-11 + K-562 + COLO205 + SK-N-BE2 + OVCAR-8; conditions: read-out: apparent Kd, n = 1
PKN3 [1] = tested on: PKN3; design: species or system human, MV4-11 + K-562 + COLO205 + SK-N-BE2 + OVCAR-8; conditions: read-out: apparent Kd, n = 1;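 for IC50: NanoBRET target engagement in HEK293T cells transiently expressing full-length PKN3 with C-terminal NanoLuc, displacement of fluorescent tracer K5 (500 nM), BRET read after 2 h equilibration at 37 °C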
PKN3 [2] = conditions: hek293t cells
AAK1 = tested on: AAK1; design: species or system human, MV4-11 + K-562 + COLO205 + SK-N-BE2 + OVCAR-8; conditions: read-out: apparent Kd, n = 1
BMP2K = tested on: BMP2K; design: species or system human, MV4-11 + K-562 + COLO205 + SK-N-BE2 + OVCAR-8; conditions: read-out: apparent Kd, n = 1
CLK1 = tested on: CLK1; design: species or system human, MV4-11 + K-562 + COLO205 + SK-N-BE2 + OVCAR-8; conditions: read-out: apparent Kd, n = 1
CLK4 = tested on: CLK4; design: species or system human, MV4-11 + K-562 + COLO205 + SK-N-BE2 + OVCAR-8; conditions: read-out: apparent Kd, n = 1
CSNK2A1;CSNK2A3 = tested on: CSNK2A1;CSNK2A3; design: species or system human, MV4-11 + K-562 + COLO205 + SK-N-BE2 + OVCAR-8; conditions: read-out: apparent Kd, n = 1
CSNK2A2 = tested on: CSNK2A2; design: species or system human, MV4-11 + K-562 + COLO205 + SK-N-BE2 + OVCAR-8; conditions: read-out: apparent Kd, n = 1
FLT4 = tested on: FLT4; design: species or system human, MV4-11 + K-562 + COLO205 + SK-N-BE2 + OVCAR-8; conditions: read-out: apparent Kd, n = 1
GAK = tested on: GAK; design: species or system human, MV4-11 + K-562 + COLO205 + SK-N-BE2 + OVCAR-8; conditions: read-out: apparent Kd, n = 1
NUAK1 = tested on: NUAK1; design: species or system human, MV4-11 + K-562 + COLO205 + SK-N-BE2 + OVCAR-8; conditions: read-out: apparent Kd, n = 1
PKN1 = tested on: PKN1; design: species or system human, MV4-11 + K-562 + COLO205 + SK-N-BE2 + OVCAR-8; conditions: read-out: apparent Kd, compound concentrations: 100 nM and 1000 nM (sheet 'Samples'), n = 1
PRKAG1 = tested on: PRKAG1; design: species or system human, MV4-11 + K-562 + COLO205 + SK-N-BE2 + OVCAR-8; conditions: read-out: apparent Kd, n = 1
Q6ZSR9 = Q6ZSR9 (human, UniProt Q6ZSR9); design: species or system MV4-11 + K-562 + COLO205 + SK-N-BE2 + OVCAR-8; conditions: read-out: apparent Kd, n = 1
Chain of Q6ZSR9 (Q6ZSR9 whole entry, looked up): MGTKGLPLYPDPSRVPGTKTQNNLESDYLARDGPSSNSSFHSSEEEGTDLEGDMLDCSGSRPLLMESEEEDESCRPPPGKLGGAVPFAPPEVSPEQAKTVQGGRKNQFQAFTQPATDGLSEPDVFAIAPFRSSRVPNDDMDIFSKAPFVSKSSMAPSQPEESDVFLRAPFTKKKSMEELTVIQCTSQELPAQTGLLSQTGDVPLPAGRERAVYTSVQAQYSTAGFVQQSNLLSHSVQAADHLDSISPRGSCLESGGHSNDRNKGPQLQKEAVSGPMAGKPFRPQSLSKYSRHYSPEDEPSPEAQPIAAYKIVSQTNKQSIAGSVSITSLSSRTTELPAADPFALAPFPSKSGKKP

RET = tested on: RET; design: species or system human, MV4-11 + K-562 + COLO205 + SK-N-BE2 + OVCAR-8; conditions: read-out: apparent Kd, n = 1
SIK2 = tested on: SIK2; design: species or system human, MV4-11 + K-562 + COLO205 + SK-N-BE2 + OVCAR-8; conditions: read-out: apparent Kd, n = 1
MELK = tested on: MELK; design: species or system human, MV4-11 + K-562 + COLO205 + SK-N-BE2 + OVCAR-8; conditions: read-out: apparent Kd; compound concentrations:100 nM and 1000 nM (sheet 'Samples'); n = 1
[3] = compound concentrations:100 nM and 1000 nM (sheet 'Samples')

## CCn1c(-c2nonc2N)nc2c(C#CC(C)(C)O)nc(OC[C@@H](N)c3ccccc3)cc21 [GSK938890A]
GSK3A; compound concentrations: 100 nM and 1000 nM (sheet 'Samples'), CATDS: 6.6915182583243901E-2
  potency estimated from few doses: 404 nM
GSK3B; compound concentrations: 100 nM and 1000 nM (sheet 'Samples'), CATDS: 6.5310864553074097E-2
  potency estimated from few doses: 446 nM
PAK4; compound concentrations: 100 nM and 1000 nM (sheet 'Samples'), CATDS: 0.107853549418886
  potency estimated from few doses: 88.3 nM
PKN3 [1]; compound concentrations: 100 nM and 1000 nM (sheet 'Samples'), CATDS: 0.20749541918588199
  potency estimated from few doses: 23.6 nM
PKN3 [2]; read-out: Average, SD, n = 4
  IC50: 97.8 nM
PKN3 [2]; read-out: Rep 1
  IC50: 310 nM
PKN3 [2]; read-out: Rep 2
  IC50: 31.2 nM
PKN3 [2]; read-out: Rep 3
  IC50: 28.1 nM
PKN3 [2]; read-out: Rep 4
  IC50: 22.3 nM

## Cl.Nc1c(C(=O)c2cccc(C#CCN3CCCCC3)c2)cnn1-c1ccc(F)cc1 [RO1154461-001]
AAK1; compound concentrations: 100 nM and 1000 nM (sheet 'Samples'), CATDS: 1.4474046603820999E-2
  potency estimated from few doses: 607 nM
BMP2K; compound concentrations: 100 nM and 1000 nM (sheet 'Samples'), CATDS: 1.20459910405703E-2
  potency estimated from few doses: 1000 nM
CLK1; compound concentrations: 100 nM and 1000 nM (sheet 'Samples'), CATDS: 1.5060802907151999E-2
  potency estimated from few doses: 552 nM
CLK4; compound concentrations: 100 nM and 1000 nM (sheet 'Samples'), CATDS: 1.3844573276346099E-2
  potency estimated from few doses: 679 nM
CSNK2A1;CSNK2A3; compound concentrations: 100 nM and 1000 nM (sheet 'Samples'), CATDS: 1.1541786487004701E-2
  potency estimated from few doses: 1140 nM
CSNK2A2; compound concentrations: 100 nM and 1000 nM (sheet 'Samples'), CATDS: 1.10304448511726E-2
  potency estimated from few doses: 1330 nM
FLT4; compound concentrations: 100 nM and 1000 nM (sheet 'Samples'), CATDS: 1.33586959494144E-2
  potency estimated from few doses: 746 nM
GAK; compound concentrations: 100 nM and 1000 nM (sheet 'Samples'), CATDS: 4.3588593109949197E-2
  potency estimated from few doses: 81.4 nM
GSK3A; compound concentrations: 100 nM and 1000 nM (sheet 'Samples'), CATDS: 3.2177955723616897E-2
  potency estimated from few doses: 129 nM
GSK3B; compound concentrations: 100 nM and 1000 nM (sheet 'Samples'), CATDS: 1.7633019943865499E-2
  potency estimated from few doses: 387 nM
NUAK1; compound concentrations: 100 nM and 1000 nM (sheet 'Samples'), CATDS: 1.03638923622048E-2
  potency estimated from few doses: 1670 nM
PAK4; compound concentrations: 100 nM and 1000 nM (sheet 'Samples'), CATDS: 1.4039072021364001E-2
  potency estimated from few doses: 656 nM
PKN1; CATDS: 1.0439948324783401E-2
  potency estimated from few doses: 1630 nM
PKN3 [1]; compound concentrations: 100 nM and 1000 nM (sheet 'Samples'), CATDS: 1.05012639622415E-2
  potency estimated from few doses: 1590 nM
PRKAG1; compound concentrations: 100 nM and 1000 nM (sheet 'Samples'), CATDS: 3.6022361277962302E-2
  potency estimated from few doses: 108 nM
Q6ZSR9; compound concentrations: 100 nM and 1000 nM (sheet 'Samples'), CATDS: 1.44791042777868E-2
  potency estimated from few doses: 607 nM
RET; compound concentrations: 100 nM and 1000 nM (sheet 'Samples'), CATDS: 1.69120998976478E-2
  potency estimated from few doses: 424 nM
SIK2; compound concentrations: 100 nM and 1000 nM (sheet 'Samples'), CATDS: 1.66377583432985E-2
  potency estimated from few doses: 439 nM

## CNC(=O)c1ccccc1Nc1nc(Nc2ccc(N3CCOCC3)cc2)ncc1Cl.Cl [GSK1576028A]
AAK1; [3]
  potency estimated from few doses: 142 nM
BMP2K; [3]
  potency estimated from few doses: 1140 nM
CLK1; [3]
  potency estimated from few doses: 260 nM
CLK4; [3]
  potency estimated from few doses: 321 nM
CSNK2A1;CSNK2A3; [3]
  potency estimated from few doses: 59.3 nM
CSNK2A2; [3]
  potency estimated from few doses: 24.4 nM
FLT4; [3]
  potency estimated from few doses: 309 nM
GAK; [3]
  potency estimated from few doses: 90.3 nM
MELK
  potency estimated from few doses: 2220 nM
NUAK1; [3]
  potency estimated from few doses: 92.2 nM
PRKAG1; [3]
  potency estimated from few doses: 461 nM
Q6ZSR9; [3]
  potency estimated from few doses: 116 nM
RET; [3]
  potency estimated from few doses: 93.9 nM
SIK2; [3]
  potency estimated from few doses: 611 nM

## CN(C)CC(O)COc1ccc(Nc2nccc(-c3cnn4nc(N5CCOCC5)ccc34)n2)cc1 (stereo not drawn) [GW767488X]
AAK1; [3]
  potency estimated from few doses: 23.6 nM
BMP2K; [3]
  potency estimated from few doses: 180 nM
CLK1; [3]
  potency estimated from few doses: 54.1 nM
CLK4; [3]
  potency estimated from few doses: 34.2 nM
CSNK2A1;CSNK2A3; [3]
  potency estimated from few doses: 105 nM
CSNK2A2; [3]
  potency estimated from few doses: 57.1 nM
GAK; [3]
  potency estimated from few doses: 378 nM
MELK
  potency estimated from few doses: 1490 nM
Q6ZSR9; [3]
  potency estimated from few doses: 29.6 nM

## Cc1n[nH]c2cc(Nc3ccnc(Nc4cccc(CN5CCOCC5)c4)n3)ccc12 [GW682569X]
AAK1; compound concentrations: 100 nM and 1000 nM (sheet 'Samples'), CATDS: 0.12351757147220301
  potency estimated from few doses: 729 nM
BMP2K; compound concentrations: 100 nM and 1000 nM (sheet 'Samples'), CATDS: 0.100079515212571
  potency estimated from few doses: 1250 nM
Q6ZSR9; compound concentrations: 100 nM and 1000 nM (sheet 'Samples'), CATDS: 0.10935758268406801
  potency estimated from few doses: 981 nM

## CC(=O)N[C@@H](Cc1ccc(OP(=O)(O)O)cc1)C(=O)N[C@H]1CCC(=O)N2CCC[C@@H](C(=O)NCc3ccc(Cl)cc3)N2C1=O [RO0325308-000]
AAK1; [3]
  potency estimated from few doses: 737 nM
BMP2K; [3]
  potency estimated from few doses: 1480 nM
CLK1; [3]
  potency estimated from few doses: 60.4 nM
CSNK2A1;CSNK2A3; [3]
  potency estimated from few doses: 1430 nM
CSNK2A2; [3]
  potency estimated from few doses: 1780 nM
FLT4; [3]
  potency estimated from few doses: 28.4 nM
GAK; [3]
  potency estimated from few doses: 59.4 nM
GSK3A; [3]
  potency estimated from few doses: 59 nM
GSK3B; [3]
  potency estimated from few doses: 60.7 nM
PAK4; [3]
  potency estimated from few doses: 1170 nM
PKN3 [1]; [3]
  potency estimated from few doses: 152 nM
PRKAG1; [3]
  potency estimated from few doses: 523 nM
Q6ZSR9; [3]
  potency estimated from few doses: 1030 nM
RET; [3]
  potency estimated from few doses: 876 nM
SIK2; [3]
  potency estimated from few doses: 943 nM

## COC(=O)c1cccc(NC(=O)NC2CCN(c3ccnc(Nc4cc(OC)c(OC)c(OC)c4)n3)C2)c1 (stereo not drawn) [GSK1379767A]
AAK1; compound concentrations: 100 nM and 1000 nM (sheet 'Samples'), CATDS: 0.10680715656565699
  potency estimated from few doses: 1510 nM

## Cc1ccccc1-n1ncc(C(=O)c2ccccc2)c1N [RO1151248-000]
AAK1; compound concentrations: 100 nM and 1000 nM (sheet 'Samples'), CATDS: 2.38860019962077E-2
  potency estimated from few doses: 914 nM
CSNK2A1;CSNK2A3; compound concentrations: 100 nM and 1000 nM (sheet 'Samples'), CATDS: 1.72589051675766E-2
  potency estimated from few doses: 2250 nM
FLT4; compound concentrations: 100 nM and 1000 nM (sheet 'Samples'), CATDS: 1.8880298651143101E-2
  potency estimated from few doses: 1670 nM
GAK; compound concentrations: 100 nM and 1000 nM (sheet 'Samples'), CATDS: 3.2430470905267197E-2
  potency estimated from few doses: 506 nM
GSK3A; compound concentrations: 100 nM and 1000 nM (sheet 'Samples'), CATDS: 2.9908240641474598E-2
  potency estimated from few doses: 584 nM
GSK3B; compound concentrations: 100 nM and 1000 nM (sheet 'Samples'), CATDS: 2.52342080828949E-2
  potency estimated from few doses: 813 nM
PAK4; compound concentrations: 100 nM and 1000 nM (sheet 'Samples'), CATDS: 2.19543905026186E-2
  potency estimated from few doses: 1110 nM
PKN1; CATDS: 1.7045557740064301E-2
  potency estimated from few doses: 2350 nM
PRKAG1; compound concentrations: 100 nM and 1000 nM (sheet 'Samples'), CATDS: 2.5293867995276598E-2
  potency estimated from few doses: 809 nM
Q6ZSR9; compound concentrations: 100 nM and 1000 nM (sheet 'Samples'), CATDS: 2.32948628287949E-2
  potency estimated from few doses: 967 nM
RET; compound concentrations: 100 nM and 1000 nM (sheet 'Samples'), CATDS: 2.2142525707208802E-2
  potency estimated from few doses: 1090 nM
SIK2; compound concentrations: 100 nM and 1000 nM (sheet 'Samples'), CATDS: 2.40988460516664E-2
  potency estimated from few doses: 897 nM
